Assay results reported in paper PMC7862700, “An all-to-all approach to the identification of sequence-specific readers for epigenetic DNA modifications on cytosine”.

What was measured:
Assay in all cases: DAPPL (digital affinity profiling via proximity ligation, sequencing); 10 mM Tris-HCl pH 7.5, 50 mM NaCl, 1 mM DTT, 4% glycerol, room temperature, 30 min; GST-TFs on glutathione beads, 16-mer random dsDNA library, 0.1% formaldehyde crosslink after washing; high values mean tight binding
[1] = molecular target: T1, FEV (Homo sapiens, UniProt Q99581 1-238); settings: protein: recombinant; tags: N-terminal GST; dsDNA, one strand shown
T1 sequence: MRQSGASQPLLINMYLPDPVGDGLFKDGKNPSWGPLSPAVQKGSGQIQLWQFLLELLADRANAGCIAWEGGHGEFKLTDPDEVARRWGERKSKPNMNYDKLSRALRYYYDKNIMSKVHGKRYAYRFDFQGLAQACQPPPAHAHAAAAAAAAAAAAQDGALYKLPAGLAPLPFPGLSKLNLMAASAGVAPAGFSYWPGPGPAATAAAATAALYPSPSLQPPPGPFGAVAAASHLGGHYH
Method in brief: (§1)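 The binding signal reported is, for every hexamer, its read frequency for a factor over its read frequency for the tag-only sample. Reads came from pools of yeast-expressed, GST-fused human transcription factors on glutathione beads, barcoded with DNA and mixed with that sample, which were incubated with 200 nmole of a random double-stranded 16-mer DNA library in Tris/NaCl/DTT/glycerol buffer at room temperature for 30 min. After washing, the pools were crosslinked with 0.1% formaldehyde, proximity-ligated with BsaI/T4 ligase for 1 h at 37 °C, PCR-amplified and sequenced on an Illumina NextSeq500.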

[2] = molecular target: ETV5 (Homo sapiens, UniProt P41161 1-510); settings: protein: recombinant; tags: N-terminal GST; dsDNA, one strand shown
Sequence of ETV5 (P41161 whole entry): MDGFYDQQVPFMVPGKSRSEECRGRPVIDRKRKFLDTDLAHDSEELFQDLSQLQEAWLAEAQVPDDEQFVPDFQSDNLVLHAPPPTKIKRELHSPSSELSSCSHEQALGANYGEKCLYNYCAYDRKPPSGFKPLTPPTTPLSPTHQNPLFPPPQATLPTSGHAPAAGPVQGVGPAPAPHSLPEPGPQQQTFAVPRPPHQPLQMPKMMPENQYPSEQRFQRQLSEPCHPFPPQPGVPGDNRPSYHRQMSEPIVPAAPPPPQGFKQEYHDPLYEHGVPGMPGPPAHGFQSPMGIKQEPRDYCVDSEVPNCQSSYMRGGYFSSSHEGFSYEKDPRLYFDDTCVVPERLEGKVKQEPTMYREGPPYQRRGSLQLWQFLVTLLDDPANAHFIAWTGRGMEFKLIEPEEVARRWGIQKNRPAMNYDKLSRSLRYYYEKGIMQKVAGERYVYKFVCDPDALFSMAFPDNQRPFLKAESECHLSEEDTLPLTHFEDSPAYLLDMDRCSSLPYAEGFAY
Method in brief: as §1

[3] = molecular target: HSF1 (Homo sapiens, UniProt Q00613 1-529); settings: protein: recombinant; tags: N-terminal GST; chain copies: 3; dsDNA, one strand shown
Sequence of HSF1 (Q00613 whole entry): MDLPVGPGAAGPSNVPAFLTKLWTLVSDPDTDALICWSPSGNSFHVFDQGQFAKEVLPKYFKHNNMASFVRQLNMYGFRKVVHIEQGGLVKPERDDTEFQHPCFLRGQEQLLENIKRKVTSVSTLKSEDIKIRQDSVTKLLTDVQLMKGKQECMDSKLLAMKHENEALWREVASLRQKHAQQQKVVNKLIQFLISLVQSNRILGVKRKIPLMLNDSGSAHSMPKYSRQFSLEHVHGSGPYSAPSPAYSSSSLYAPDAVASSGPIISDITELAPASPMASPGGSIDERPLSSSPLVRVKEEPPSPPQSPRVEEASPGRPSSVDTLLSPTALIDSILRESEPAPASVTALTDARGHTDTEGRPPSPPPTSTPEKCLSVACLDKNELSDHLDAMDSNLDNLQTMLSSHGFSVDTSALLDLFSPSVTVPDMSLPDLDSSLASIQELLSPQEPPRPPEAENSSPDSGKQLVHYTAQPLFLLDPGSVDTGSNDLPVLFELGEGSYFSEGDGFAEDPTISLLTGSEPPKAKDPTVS
Method in brief: as §1

[4] = molecular target: T2, SPIC (Homo sapiens, UniProt Q8N5J4 1-248); settings: protein: recombinant; tags: N-terminal GST; dsDNA, one strand shown
T2 sequence: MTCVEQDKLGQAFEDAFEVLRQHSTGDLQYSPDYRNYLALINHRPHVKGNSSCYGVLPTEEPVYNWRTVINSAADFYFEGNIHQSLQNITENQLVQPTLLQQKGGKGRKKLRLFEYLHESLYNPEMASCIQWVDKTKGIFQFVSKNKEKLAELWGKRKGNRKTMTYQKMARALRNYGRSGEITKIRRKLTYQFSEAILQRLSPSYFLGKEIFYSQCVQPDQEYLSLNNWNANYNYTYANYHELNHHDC
Method in brief: as §1

[5] = molecular target: ELF4 (Homo sapiens, UniProt Q99607 1-663); settings: protein: recombinant; tags: N-terminal GST; dsDNA, one strand shown
Sequence of ELF4 (Q99607 whole entry): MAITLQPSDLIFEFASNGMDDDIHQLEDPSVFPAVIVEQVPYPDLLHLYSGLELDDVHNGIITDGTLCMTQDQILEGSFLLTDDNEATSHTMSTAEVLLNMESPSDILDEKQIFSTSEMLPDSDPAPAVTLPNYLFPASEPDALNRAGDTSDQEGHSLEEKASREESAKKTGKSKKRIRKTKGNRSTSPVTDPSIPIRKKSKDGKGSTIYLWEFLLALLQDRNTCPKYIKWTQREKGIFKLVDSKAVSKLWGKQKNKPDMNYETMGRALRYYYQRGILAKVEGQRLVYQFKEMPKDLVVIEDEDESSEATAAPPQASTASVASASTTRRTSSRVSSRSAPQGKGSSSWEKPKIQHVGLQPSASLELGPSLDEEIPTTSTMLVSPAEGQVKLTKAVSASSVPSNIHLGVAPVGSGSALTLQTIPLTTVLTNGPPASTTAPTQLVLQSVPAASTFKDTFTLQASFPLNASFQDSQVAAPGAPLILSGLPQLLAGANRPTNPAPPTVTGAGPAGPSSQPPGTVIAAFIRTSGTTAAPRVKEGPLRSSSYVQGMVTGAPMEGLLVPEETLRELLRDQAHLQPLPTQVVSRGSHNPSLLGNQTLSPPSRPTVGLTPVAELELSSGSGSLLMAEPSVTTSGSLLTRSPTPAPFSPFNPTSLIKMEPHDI
Method in brief: as §1

[6] = molecular target: T3, ELK4 (Homo sapiens, UniProt P28324-2 1-405); settings: protein: recombinant; tags: N-terminal GST; dsDNA, one strand shown
T3 sequence: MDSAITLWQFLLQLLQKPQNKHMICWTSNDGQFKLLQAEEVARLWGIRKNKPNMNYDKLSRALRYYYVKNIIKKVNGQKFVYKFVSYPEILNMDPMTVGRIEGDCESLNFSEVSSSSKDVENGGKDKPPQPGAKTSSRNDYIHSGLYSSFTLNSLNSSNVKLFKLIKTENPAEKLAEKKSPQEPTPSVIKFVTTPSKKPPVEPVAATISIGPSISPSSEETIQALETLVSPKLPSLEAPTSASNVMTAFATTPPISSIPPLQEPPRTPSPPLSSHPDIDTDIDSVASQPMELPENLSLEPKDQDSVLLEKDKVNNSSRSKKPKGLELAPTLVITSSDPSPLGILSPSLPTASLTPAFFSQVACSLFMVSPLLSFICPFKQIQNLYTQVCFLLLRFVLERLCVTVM
Method in brief: as §1

[7] = molecular target: T4, ETV2 (Homo sapiens, UniProt O00321 1-342); settings: protein: recombinant; tags: N-terminal GST; dsDNA, one strand shown
T4 sequence: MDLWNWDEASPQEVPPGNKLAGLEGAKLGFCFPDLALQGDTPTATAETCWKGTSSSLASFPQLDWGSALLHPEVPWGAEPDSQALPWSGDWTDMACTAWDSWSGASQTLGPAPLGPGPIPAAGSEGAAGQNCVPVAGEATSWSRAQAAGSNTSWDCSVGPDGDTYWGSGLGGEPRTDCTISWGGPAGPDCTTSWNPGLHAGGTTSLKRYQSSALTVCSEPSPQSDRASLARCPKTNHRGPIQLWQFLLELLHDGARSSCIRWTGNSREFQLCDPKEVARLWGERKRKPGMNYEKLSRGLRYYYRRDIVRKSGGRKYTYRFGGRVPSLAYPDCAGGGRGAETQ
Method in brief: as §1

[8] = molecular target: T5, ELF3 (Homo sapiens, UniProt P78545 1-371); settings: protein: recombinant; tags: N-terminal GST; dsDNA, one strand shown
T5 sequence: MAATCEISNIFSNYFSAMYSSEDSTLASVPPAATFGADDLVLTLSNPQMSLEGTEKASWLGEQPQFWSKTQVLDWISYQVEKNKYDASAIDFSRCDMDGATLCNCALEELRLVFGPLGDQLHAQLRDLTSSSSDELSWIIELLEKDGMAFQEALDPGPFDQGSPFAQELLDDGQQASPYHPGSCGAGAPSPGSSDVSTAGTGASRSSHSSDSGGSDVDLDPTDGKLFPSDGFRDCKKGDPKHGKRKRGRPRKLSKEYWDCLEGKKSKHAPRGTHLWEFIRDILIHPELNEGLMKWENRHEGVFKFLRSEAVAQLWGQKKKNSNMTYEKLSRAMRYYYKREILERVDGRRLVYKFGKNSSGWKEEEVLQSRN
Method in brief: as §1

[9] = molecular target: ETV1 (Homo sapiens, UniProt P50549 1-477); settings: protein: recombinant; tags: N-terminal GST; dsDNA, one strand shown
Sequence of ETV1 (P50549 whole entry): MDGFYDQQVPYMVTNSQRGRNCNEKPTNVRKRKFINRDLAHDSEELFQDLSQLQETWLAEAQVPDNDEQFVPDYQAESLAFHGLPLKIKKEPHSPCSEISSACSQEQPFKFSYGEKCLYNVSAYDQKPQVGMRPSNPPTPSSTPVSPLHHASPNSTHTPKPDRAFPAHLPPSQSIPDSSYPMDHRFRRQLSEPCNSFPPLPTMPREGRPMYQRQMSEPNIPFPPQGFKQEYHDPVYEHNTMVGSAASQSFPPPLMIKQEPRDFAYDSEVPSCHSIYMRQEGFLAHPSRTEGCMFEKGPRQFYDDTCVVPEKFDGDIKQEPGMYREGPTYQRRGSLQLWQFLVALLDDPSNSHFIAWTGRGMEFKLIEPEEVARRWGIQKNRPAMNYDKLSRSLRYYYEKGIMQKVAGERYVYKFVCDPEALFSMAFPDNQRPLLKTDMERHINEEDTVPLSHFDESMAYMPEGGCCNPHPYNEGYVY
Method in brief: as §1

[10] = molecular target: T6, ERF (Homo sapiens, UniProt P50548 1-548); settings: protein: recombinant; tags: N-terminal GST; dsDNA, one strand shown
T6 sequence: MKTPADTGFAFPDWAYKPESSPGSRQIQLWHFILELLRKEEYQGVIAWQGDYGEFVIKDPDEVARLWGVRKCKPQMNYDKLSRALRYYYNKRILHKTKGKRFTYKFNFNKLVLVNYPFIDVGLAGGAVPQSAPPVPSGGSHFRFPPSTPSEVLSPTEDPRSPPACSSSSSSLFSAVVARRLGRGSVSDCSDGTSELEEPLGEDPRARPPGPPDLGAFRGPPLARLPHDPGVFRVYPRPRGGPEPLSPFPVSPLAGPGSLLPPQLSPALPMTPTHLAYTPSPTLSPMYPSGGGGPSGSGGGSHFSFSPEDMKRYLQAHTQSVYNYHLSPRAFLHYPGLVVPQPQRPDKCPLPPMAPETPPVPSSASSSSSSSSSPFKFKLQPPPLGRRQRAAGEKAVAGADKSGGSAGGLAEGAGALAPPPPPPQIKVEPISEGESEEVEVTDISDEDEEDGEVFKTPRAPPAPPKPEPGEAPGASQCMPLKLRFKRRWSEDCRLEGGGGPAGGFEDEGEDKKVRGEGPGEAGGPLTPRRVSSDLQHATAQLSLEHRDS
Method in brief: as §1

[11] = molecular target: T7, ETV3L (Homo sapiens, UniProt Q6ZN32 1-361); settings: protein: recombinant; tags: N-terminal GST; dsDNA, one strand shown
T7 sequence: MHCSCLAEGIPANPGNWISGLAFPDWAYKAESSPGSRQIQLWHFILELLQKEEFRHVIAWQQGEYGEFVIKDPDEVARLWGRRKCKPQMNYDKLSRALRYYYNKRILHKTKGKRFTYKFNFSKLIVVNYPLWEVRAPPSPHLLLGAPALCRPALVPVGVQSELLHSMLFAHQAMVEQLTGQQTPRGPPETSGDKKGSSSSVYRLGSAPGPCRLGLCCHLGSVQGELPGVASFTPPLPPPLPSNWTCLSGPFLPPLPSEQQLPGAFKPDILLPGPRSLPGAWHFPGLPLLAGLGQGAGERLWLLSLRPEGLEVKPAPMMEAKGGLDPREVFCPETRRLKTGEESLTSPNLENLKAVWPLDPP
Method in brief: as §1

[12] = molecular target: T8, ETS2 (Homo sapiens, UniProt P15036 1-469); settings: protein: recombinant; tags: N-terminal GST; dsDNA, one strand shown
T8 sequence: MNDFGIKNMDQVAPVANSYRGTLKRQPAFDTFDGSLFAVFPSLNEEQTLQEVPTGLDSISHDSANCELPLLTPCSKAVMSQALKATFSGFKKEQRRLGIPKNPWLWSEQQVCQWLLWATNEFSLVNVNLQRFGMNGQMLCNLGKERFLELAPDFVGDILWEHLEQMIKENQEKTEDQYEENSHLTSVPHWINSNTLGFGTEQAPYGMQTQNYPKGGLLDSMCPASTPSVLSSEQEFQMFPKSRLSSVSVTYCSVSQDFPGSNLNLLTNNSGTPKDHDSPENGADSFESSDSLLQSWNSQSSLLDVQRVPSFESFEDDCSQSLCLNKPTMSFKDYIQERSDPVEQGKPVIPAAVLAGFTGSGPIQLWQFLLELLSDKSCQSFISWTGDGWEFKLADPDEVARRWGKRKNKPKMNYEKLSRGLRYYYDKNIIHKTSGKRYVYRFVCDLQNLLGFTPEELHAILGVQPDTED
Method in brief: as §1

[13] = molecular target: T9, SPDEF (Homo sapiens, UniProt O95238 1-335); settings: protein: recombinant; tags: N-terminal GST; dsDNA, one strand shown
T9 sequence: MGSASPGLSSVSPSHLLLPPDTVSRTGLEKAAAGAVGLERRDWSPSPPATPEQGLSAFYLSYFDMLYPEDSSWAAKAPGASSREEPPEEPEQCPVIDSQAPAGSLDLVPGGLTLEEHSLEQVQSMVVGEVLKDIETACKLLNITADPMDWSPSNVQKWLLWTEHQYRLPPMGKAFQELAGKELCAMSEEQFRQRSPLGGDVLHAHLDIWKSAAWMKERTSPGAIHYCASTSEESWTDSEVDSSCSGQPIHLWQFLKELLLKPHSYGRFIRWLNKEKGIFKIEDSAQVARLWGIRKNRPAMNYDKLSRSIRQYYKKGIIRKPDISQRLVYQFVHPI
Method in brief: as §1

[14] = molecular target: T10, ETV7 (Homo sapiens, UniProt Q9Y603 1-341); settings: protein: recombinant; tags: N-terminal GST; dsDNA, one strand shown
T10 sequence: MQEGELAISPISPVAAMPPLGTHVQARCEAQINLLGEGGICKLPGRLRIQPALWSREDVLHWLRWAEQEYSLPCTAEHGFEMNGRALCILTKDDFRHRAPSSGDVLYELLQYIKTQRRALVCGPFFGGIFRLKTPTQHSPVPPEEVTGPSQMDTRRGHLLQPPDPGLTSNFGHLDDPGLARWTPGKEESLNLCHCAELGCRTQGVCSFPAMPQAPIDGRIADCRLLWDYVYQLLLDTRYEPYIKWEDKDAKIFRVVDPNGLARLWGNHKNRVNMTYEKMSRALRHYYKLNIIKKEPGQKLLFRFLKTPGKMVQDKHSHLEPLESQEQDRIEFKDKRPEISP
Method in brief: as §1

[15] = molecular target: T11, ELF5 (Homo sapiens, UniProt Q9UKW6-2 1-255); settings: protein: recombinant; tags: N-terminal GST; dsDNA, one strand shown
T11 sequence: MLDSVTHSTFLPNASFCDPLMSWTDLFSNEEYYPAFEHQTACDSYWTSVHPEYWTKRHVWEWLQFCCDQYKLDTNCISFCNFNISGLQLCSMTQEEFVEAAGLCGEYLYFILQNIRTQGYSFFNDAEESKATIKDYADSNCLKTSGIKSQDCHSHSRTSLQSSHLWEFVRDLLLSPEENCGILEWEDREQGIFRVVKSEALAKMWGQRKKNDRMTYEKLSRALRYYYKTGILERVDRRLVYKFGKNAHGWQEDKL
Method in brief: as §1

[16] = molecular target: T12, ETV3 (Homo sapiens, UniProt P41162-2 1-143); settings: protein: recombinant; tags: N-terminal GST; dsDNA, one strand shown
T12 sequence: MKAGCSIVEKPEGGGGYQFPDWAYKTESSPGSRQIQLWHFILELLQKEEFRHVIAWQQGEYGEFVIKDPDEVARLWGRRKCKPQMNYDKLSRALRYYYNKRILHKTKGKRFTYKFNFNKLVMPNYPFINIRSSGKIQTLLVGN
Method in brief: as §1

[17] = molecular target: ETV6 (Homo sapiens, UniProt P41212 1-452); settings: protein: recombinant; tags: N-terminal GST; dsDNA, one strand shown
Sequence of ETV6 (P41212 whole entry): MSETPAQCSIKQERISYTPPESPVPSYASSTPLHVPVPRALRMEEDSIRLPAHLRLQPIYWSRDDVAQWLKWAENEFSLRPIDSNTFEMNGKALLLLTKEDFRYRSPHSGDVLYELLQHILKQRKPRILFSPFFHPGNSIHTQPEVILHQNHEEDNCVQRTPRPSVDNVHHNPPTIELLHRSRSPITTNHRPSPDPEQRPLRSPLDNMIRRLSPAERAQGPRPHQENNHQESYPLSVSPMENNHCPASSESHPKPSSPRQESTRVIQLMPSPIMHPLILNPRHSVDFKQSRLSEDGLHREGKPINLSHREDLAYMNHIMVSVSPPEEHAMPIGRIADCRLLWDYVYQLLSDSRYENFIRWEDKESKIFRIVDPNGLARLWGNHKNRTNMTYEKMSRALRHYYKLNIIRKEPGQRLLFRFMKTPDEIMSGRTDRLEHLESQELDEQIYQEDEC
Method in brief: as §1

Sequence	binding signal [1]	binding signal [2]	binding signal [3]	binding signal [4]	binding signal [5]	binding signal [6]	binding signal [7]	binding signal [8]	binding signal [9]	binding signal [10]	binding signal [11]	binding signal [12]	binding signal [13]	binding signal [14]	binding signal [15]	binding signal [16]	binding signal [17]
ATGGTC	1.36 fold enrichment (6-mer frequency, TF over GST control)	1.57 fold enrichment (6-mer frequency, TF over GST control)	1.01 fold enrichment (6-mer frequency, TF over GST control)	1.63 fold enrichment (6-mer frequency, TF over GST control)	1.59 fold enrichment (6-mer frequency, TF over GST control)	1.38 fold enrichment (6-mer frequency, TF over GST control)	1.47 fold enrichment (6-mer frequency, TF over GST control)	1.48 fold enrichment (6-mer frequency, TF over GST control)	1.41 fold enrichment (6-mer frequency, TF over GST control)	1.45 fold enrichment (6-mer frequency, TF over GST control)	1.49 fold enrichment (6-mer frequency, TF over GST control)	1.49 fold enrichment (6-mer frequency, TF over GST control)	1.35 fold enrichment (6-mer frequency, TF over GST control)	1.29 fold enrichment (6-mer frequency, TF over GST control)	1.46 fold enrichment (6-mer frequency, TF over GST control)	1.55 fold enrichment (6-mer frequency, TF over GST control)	1.52 fold enrichment (6-mer frequency, TF over GST control)
GAAGTT	1.62 fold enrichment (6-mer frequency, TF over GST control)	1.66 fold enrichment (6-mer frequency, TF over GST control)	1.39 fold enrichment (6-mer frequency, TF over GST control)	1.76 fold enrichment (6-mer frequency, TF over GST control)	1.61 fold enrichment (6-mer frequency, TF over GST control)	1.52 fold enrichment (6-mer frequency, TF over GST control)	1.58 fold enrichment (6-mer frequency, TF over GST control)	1.82 fold enrichment (6-mer frequency, TF over GST control)	1.63 fold enrichment (6-mer frequency, TF over GST control)	1.47 fold enrichment (6-mer frequency, TF over GST control)	1.64 fold enrichment (6-mer frequency, TF over GST control)	1.71 fold enrichment (6-mer frequency, TF over GST control)	1.56 fold enrichment (6-mer frequency, TF over GST control)	1.65 fold enrichment (6-mer frequency, TF over GST control)	2 fold enrichment (6-mer frequency, TF over GST control)	1.7 fold enrichment (6-mer frequency, TF over GST control)	1.93 fold enrichment (6-mer frequency, TF over GST control)
